This passage reports composite z-score and z-score results from PubChem BioAssay.

Active and inactive are the calls of the source. Unless noted, no rule for the calls is given here.

In assay [1] the test system is XIP peptide (Xip251-270) binding. Nature of the assay: XIP fragment 251-270 binding compounds – biochemical, small-molecule microarray, fluorescence 635/667 nm, 0.1 µg/mL protein, primary screen (AID 1182). As to conditions: fluorescent protein binding, 635 nm, higher = more signal, called active from +8 up or from −8 down.
In a further assay the test system is XIP peptide (Xip251-270). As to the kind of experiment: compounds binding XIP fragment 251-270 – biochemical, small-molecule microarray, fluorescence 635/667 nm, 0.5 µg/mL protein, primary screen (AID 1183). The note with it: fluorescence 635 nm, higher = more signal.
Assay [2] is described as follows: blood-stage malaria parasite viability loss – strain 3D7, DAPI fluorescence, 100 nL, primary screen (AID 1184).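 Also: parasites grown inside human red blood cells in medium with human serum.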 The note with it: P. falciparum 3D7 growth, 3 d, higher = more signal.
For assay [3], the target named is Homeobox protein Hox-A13 (Mus musculus) (UniProt Q62424). Nature of the assay: disruptors of Hoxa13 oligonucleotide interaction – biochemical, fluorescence polarization, labeled oligonucleotide, primary screen (AID 1185). As to conditions: Hoxa13:DNA binding, 15 min, higher = more signal, called active from +8 up or from −8 down. A general note: Fluorescence polarisation rises when a labelled molecule tumbles more slowly, as on binding a larger partner.
Chain of Homeobox protein Hox-A13 (Mus musculus) (Q62424 whole entry, looked up): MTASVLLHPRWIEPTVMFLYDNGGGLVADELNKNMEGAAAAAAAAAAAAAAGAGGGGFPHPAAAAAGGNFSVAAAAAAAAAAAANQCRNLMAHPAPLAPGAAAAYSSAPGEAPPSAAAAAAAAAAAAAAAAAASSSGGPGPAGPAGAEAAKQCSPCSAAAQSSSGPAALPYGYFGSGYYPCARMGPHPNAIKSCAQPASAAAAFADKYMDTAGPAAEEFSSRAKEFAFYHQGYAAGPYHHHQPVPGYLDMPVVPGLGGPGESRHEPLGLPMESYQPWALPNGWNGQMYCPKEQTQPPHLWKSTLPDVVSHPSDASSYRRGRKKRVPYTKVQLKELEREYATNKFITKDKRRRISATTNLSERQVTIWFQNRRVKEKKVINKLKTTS

Assay [4] can be described thus: blockers of DNA damage checkpoint Chk1 activation – imaging, HeLa, hydroxyurea, phospho-Chk1 antibody, percent positive cells, primary screen (AID 1186). As to conditions: hydroxyurea-induced phospho-Chk1 immunofluorescence imaging, higher = more signal.
Assay [5] is described as follows: blockers of DNA damage checkpoint Chk1 activation – imaging, HeLa, hydroxyurea, phospho-Chk1 nuclear intensity, primary screen (AID 1187). The note with it: hydroxyurea-induced phospho-Chk1 immunofluorescence imaging, higher = more signal.

Consider `CCCCCN1CC=CC23O[C@@H]4C=CCCOC(=O)C4[C@H]2C(=O)N(CCCCCO)[C@@H]3C1=O` (stereo partly specified), for which the results for the composite z-score (in assay [1]; in the assay on XIP peptide (Xip251-270)) were 0.382 (inactive) and -0.0494, respectively. Besides, the z-score was 0.798 in assay [2], -4.21 (inactive) in assay [3], 0.251 (inactive) in assay [4] and 0.408 (inactive) in assay [5].

`O=C(CS)NCCCCCCNC(=O)[C@@H]1C[C@@H]2C(=O)N[C@@H](Cc3ccccc3)C(=O)N2[C@@H]1c1cccc(OCCO)c1`: the figures for the composite z-score (in assay [1]; in the assay with XIP peptide (Xip251-270)) were 0.644 (inactive) and 0.763, respectively. Besides, the z-score in assay [2] is 1.17; in assay [3], -2.64 (inactive); in assay [4], 0.835 (inactive); in assay [5] it was 1.17 (inactive).

Take `NC(=O)NCC#Cc1ccc2c(c1)[C@]1(C(=O)N2)[C@H](c2ccc(O)cc2)N2[C@H](c3ccccc3)[C@H](c3ccccc3)OC(=O)[C@H]2[C@@H]1C(=O)O`: the composite z-score is -0.211 (inactive) in assay [1] and 0.157 with XIP peptide (Xip251-270). For the same molecule, the z-score in assay [2] is 0.431; in assay [3], -5.27 (inactive); in assay [4], 0.123 (inactive); in assay [5], 0.094 (inactive).

Regarding `NCCCCCCNC(=O)[C@@H]1C[C@@H]2C(=O)NCC(=O)N2[C@@H]1c1ccc(O)cc1`, the figures for the composite z-score (in assay [1]; in the assay on XIP peptide (Xip251-270)) were -0.0092 (inactive) and 0.755, respectively. The z-score was -0.634 in assay [2], -1.98 (inactive) in assay [3], 0.563 (inactive) in assay [4] and 0.457 (inactive) in assay [5].

In the case of `COc1ccccc1CN1C(=O)c2ccccc2[C@@H](C(=O)NC2CC2)[C@@H]1c1ccc(CO)cc1`, the results for the composite z-score (in assay [1]; with XIP peptide (Xip251-270)) were 0.98 (inactive) and 0.835, respectively. Further, the z-score in assay [2] is -1.79; in assay [3], -2.46 (inactive); in assay [4], 0.0151 (inactive); in assay [5], 0.351 (inactive).

For the molecule `COc1ccc(/C=C/C=O)cc1`, the composite z-score in assay [1] was -0.338 (inactive); in the assay on XIP peptide (Xip251-270), 0.185. Further, the z-score in assay [2] is 1.01; in assay [3] it was 0.0055 (inactive); in assay [4], 0.0257 (inactive); in assay [5] it was 0.0335 (inactive).

With `C=C(COC)/C(=C/C[C@H](OC(C)=O)c1ccc(CO)o1)c1cc(C(=O)OC)ccc1OC`, the composite z-score in assay [1] is 0.443 (inactive); in the assay on XIP peptide (Xip251-270) it was -0.257. Moreover, the z-score is -2.07 in assay [2], -4.87 (inactive) in assay [3], -0.45 (inactive) in assay [4] and -0.735 (inactive) in assay [5].

Turning to `O=C1O[C@@H](c2ccccc2)[C@@H](c2ccccc2)N2[C@@H](c3ccccc3OCCO)[C@]3(C(=O)Nc4ccc(C#CC5=CCCCC5)cc43)[C@@H](C(=O)N3CCCCCCC3)[C@H]12`, the composite z-score is 5.92 (inactive) in assay [1] and 0.797 in the assay with XIP peptide (Xip251-270). Also, the z-score was -2 in assay [2], -13.8 (active) in assay [3], -0.0478 (inactive) in assay [4] and -0.372 (inactive) in assay [5].

As for `C=CC[C@]1(C(=O)NCCCOC)N=C(c2ccc(OCCCO)cc2)O[C@H]1c1ccccc1CN=[N+]=[N-]`, the composite z-score in assay [1] was 0.967 (inactive); in the assay on XIP peptide (Xip251-270), 0.763. For the same molecule, the z-score was -2.52 in assay [2], -5.11 (inactive) in assay [3], 0.14 (inactive) in assay [4] and -0.0062 (inactive) in assay [5].

For the molecule `COC(=O)C(CC#Cc1ccc2c(c1)[C@]1(C(=O)N2)[C@H](c2ccc(OCCO)cc2)N2[C@H](c3ccccc3)[C@H](c3ccccc3)OC(=O)[C@H]2[C@@H]1C(=O)Nc1nc2ccccc2s1)C(=O)OC`, the composite z-score is 0.081 (inactive) in assay [1] and 0.54 with XIP peptide (Xip251-270). For the same molecule, the z-score was -1.79 in assay [2], 0.63 (inactive) in assay [3], -0.378 (inactive) in assay [4] and -0.763 (inactive) in assay [5].

For the molecule `CCCc1cc2c(n1Cc1cc(F)cc(F)c1)C(C)C1CN(C(=O)c3ccccc3)C(C)(C(=O)OC)C21` (stereo unspecified), the composite z-score in assay [1] is 0.264 (inactive); in the assay with XIP peptide (Xip251-270), -0.0681. Also, the z-score was -1.32 in assay [2], -2.41 (inactive) in assay [3], 0.789 (inactive) in assay [4] and 0.0213 (inactive) in assay [5].

As for `COc1ccccc1CN1C(=O)c2ccccc2[C@@]2(Cc3ccccc3N(CC(C)C)C2=O)[C@@H]1c1ccc(CO)cc1`, the composite z-score was -0.25 (inactive) in assay [1] and 0.607 in the assay on XIP peptide (Xip251-270). Moreover, the z-score is -0.422 in assay [2], -0.795 (inactive) in assay [3], -0.132 (inactive) in assay [4] and -0.425 (inactive) in assay [5].

In the case of `CN(C)CCCC[C@@H]1NC(=O)[C@@H]2C[C@H](C(=O)NCCCCCCN)[C@H](c3cccc(OCCO)c3)N2C1=O`, the composite z-score in assay [1] was 1.57 (inactive); in the assay with XIP peptide (Xip251-270) it was 0.919. Further, the z-score is 0.0561 in assay [2], -3.85 (inactive) in assay [3], -0.945 (inactive) in assay [4] and -0.708 (inactive) in assay [5].

For the molecule `CN1C(=O)C2C=CC(C(O)C#Cc3ccccc3)N(N3CCCCC3)C2C1=O` (stereo unspecified), the composite z-score in assay [1] is 1.34 (inactive); in the assay with XIP peptide (Xip251-270) it was 0.84. Further, the z-score in assay [2] is -0.254; in assay [3], -4.72 (inactive); in assay [4] it was -0.699 (inactive); in assay [5], -0.674 (inactive).

With `COC(=O)[C@@]1(Cc2ccc(F)cc2)[C@H]2c3cc(C(=O)N(C)C)n(Cc4ccccc4)c3C[C@H]2CN1C(=O)c1ccccc1`, the composite z-score in assay [1] was 0.578 (inactive); in the assay with XIP peptide (Xip251-270), 0.766. The z-score in assay [2] is -1.41; in assay [3], -3.11 (inactive); in assay [4], 1.33 (inactive); in assay [5] it was 1.2 (inactive).

Consider `O=C1C[C@@](C(=O)NC2CC2)(c2ccc([N+](=O)[O-])cc2)[C@@H](c2ccc(CO)cc2I)N1C1CCCCC1`, for which the results for the composite z-score (in assay [1]; in the assay on XIP peptide (Xip251-270)) were 0.0057 (inactive) and 0.693, respectively. Also, the z-score in assay [2] is -1.28; in assay [3], -4.72 (inactive); in assay [4] it was -0.254 (inactive); in assay [5], -0.233 (inactive).
